Inconclusive results are not listed. A call without a number means that no potency is given here. Unmarked numbers belong to inactive results. Active and inactive are the calls of the source. Calls come from the whole dose curve; as a rule, active = well fitted curve in the direction sought with a large enough effect; inconclusive = small, poorly fitted or top-dose-only effect, or another doubt; inactive = no such curve, though single readings can be large; an effect the other way counts as inactive or inconclusive.
Assays:
NIH3T3 = test: qHTS assay to identify novel small-molecules to repurpose for Merkel cell carcinoma treatment (AID 1296009); details: MCC and control cell lines, CellTiter-Glo viability, 72 h; at 44.8 µM (top of the series) unless noted; note: nearly all actives have a fitted effect of over 60% in size
Method in brief: (§1)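 Luminescence from CellTiter-Glo, read 10 min after addition at room temperature, reported viability following a 72 hr, 37 degree celsius treatment with NPC or MIPE compounds in titration; values normalized to plate controls.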

UISO = test: as above; details: MCC and control cell lines, CellTiter-Glo viability, 72 h; series mostly up to 46 µM
Method in brief: as §1

WaGa = test: as above; details: MCC and control cell lines, CellTiter-Glo viability, 72 h; series mostly up to 46 µM
Method in brief: as §1

C33A = test: Primary qHTS to identify gynecologic anti-cancer compounds using libraries of approved drugs and bioactive compounds (AID 1345084); details: Gynecologic cancer cell panel viability, ATPlite luminescence, 48 h; series mostly up to 57.5 µM; note: nearly all actives have a fitted effect of over 55% in size
Method in brief: (§2)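 Cytotoxicity screen measuring ATP content by luciferase luminescence. Each compound is applied at five concentrations for 48 h at 37 C with 5% CO2.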

CAOV3 = test: as above; details: Gynecologic cancer cell panel viability, ATPlite luminescence, 48 h; series mostly up to 57.5 µM
Method in brief: as §2

CASKI = test: as above; details: Gynecologic cancer cell panel viability, ATPlite luminescence, 48 h; series mostly up to 57.5 µM
Method in brief: as §2

Es-2 = test: as above; details: Gynecologic cancer cell panel viability, ATPlite luminescence, 48 h; series mostly up to 57.5 µM
Method in brief: as §2

HeLa = test: as above; details: Gynecologic cancer cell panel viability, ATPlite luminescence, 48 h; series mostly up to 57.5 µM
Method in brief: as §2

Hek293T = test: as above; details: Gynecologic cancer cell panel viability, ATPlite luminescence, 48 h, control line for the selectivity index; series mostly up to 57.5 µM
Method in brief: as §2

JEG-3 = test: as above; details: Gynecologic cancer cell panel viability, ATPlite luminescence, 48 h; series mostly up to 57.5 µM
Method in brief: as §2

OV90 = test: as above; details: Gynecologic cancer cell panel viability, ATPlite luminescence, 48 h; series mostly up to 57.5 µM
Method in brief: as §2

PA-1 = test: as above; details: Gynecologic cancer cell panel viability, ATPlite luminescence, 48 h; series mostly up to 57.5 µM
Method in brief: as §2

Tov-21-G = test: as above; details: Gynecologic cancer cell panel viability, ATPlite luminescence, 48 h; series mostly up to 57.5 µM
Method in brief: as §2

Tov112D = test: as above; details: Gynecologic cancer cell panel viability, ATPlite luminescence, 48 h; series mostly up to 57.5 µM
Method in brief: as §2

[1] = Drug repurposing screens with cells derived from glioblastoma tumor samples (AID 1345199); details: GBM patient neurospheres viability, ATP luminescence, 48 h; note: nearly all actives have a fitted effect of over 40% in size; note: potency is the fitted concentration of half-maximal effect
Method in brief: (§3)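 Primary testing used CD133+ neurospheres from four GBM patients, seven concentrations, 48 h exposure and ATP-based viability; confirmation added three slower-growing patient lines.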

astro = test: as above; details: viability, ATP luminescence, 48 h; series mostly up to 45.9 µM
Method in brief: as §3

SKOV3 = test: Primary qHTS to identify gynecologic anti-cancer compounds using libraries of approved drugs and bioactive compounds (AID 1345084); details: Gynecologic cancer cell panel viability, ATPlite luminescence, 48 h; series mostly up to 57.5 µM; note: nearly all actives have a fitted effect of over 55% in size
Method in brief: as §2

[2] = at 45.9 µM (top of the series), tumour line B
[3] = at 45.9 µM (top of the series), tumour line D
[4] = at 46 µM (top of the series), tumour line A
[5] = at 46.1 µM (top of the series), tumour line C

## CCCc1c2oc(C(=O)O)cc(=O)c2cc2c(=O)cc(C(=O)O)n(CC)c12
NIH3T3
  outcome: inactive
UISO
  Potency: inactive
WaGa
  Potency: inactive
C33A
  Potency: inactive
CAOV3
  Potency: inactive
CASKI
  Potency: inactive
Es-2
  Potency: inactive
HeLa
  Potency: inactive
Hek293T
  Potency: inactive
JEG-3
  Potency: inactive
OV90
  Potency: inactive
PA-1
  Potency: inactive
Tov-21-G
  Potency: inactive
Tov112D
  Potency: inactive
[1]; [2]
  activity, negative = cell killing: -3.36%
[1]; [3]
  activity, negative = cell killing: -8.4%
[1]; [4]
  activity, negative = cell killing: -11%
[1]; [5]
  activity, negative = cell killing: -12.7%
astro
  Potency: inactive

## CN(C)CCN(Cc1ccsc1)c1ccccn1
NIH3T3
  outcome: inactive
UISO
  Potency: inactive
WaGa
  Potency: inactive
C33A
  Potency: inactive
CAOV3
  Potency: inactive
CASKI
  Potency: inactive
Es-2
  Potency: inactive
HeLa
  Potency: inactive
Hek293T
  Potency: inactive
JEG-3
  Potency: inactive
OV90
  Potency: inactive
PA-1
  Potency: inactive
SKOV3
  Potency: inactive
Tov-21-G
  Potency: inactive
Tov112D
  Potency: inactive

## N#CC1(c2ccc(F)cc2)CCC(=O)CC1
NIH3T3
  outcome: inactive
UISO
  Potency: inactive
WaGa
  Potency: inactive
C33A
  Potency: inactive
CAOV3
  Potency: inactive
CASKI
  Potency: inactive
Es-2
  Potency: inactive
HeLa
  Potency: inactive
Hek293T
  Potency: inactive
JEG-3
  Potency: inactive
OV90
  Potency: inactive
PA-1
  Potency: inactive
SKOV3
  Potency: inactive
Tov-21-G
  Potency: inactive
Tov112D
  Potency: inactive

## CC(=O)N(CC(O)CO)c1c(I)c(C(=O)NCCO)c(I)c(C(=O)NCC(O)CO)c1I (stereo not drawn)
NIH3T3
  outcome: inactive
UISO
  Potency: inactive
WaGa
  Potency: inactive
C33A
  Potency: inactive
CAOV3
  Potency: inactive
CASKI
  Potency: inactive
Es-2
  Potency: inactive
HeLa
  Potency: inactive
Hek293T
  Potency: inactive
JEG-3
  Potency: inactive
OV90
  Potency: inactive
PA-1
  Potency: inactive
Tov-21-G
  Potency: inactive
Tov112D
  Potency: inactive
[1]; [2]
  activity, negative = cell killing: -10.8%
[1]; [3]
  activity, negative = cell killing: 12.9%
[1]; [5]
  activity, negative = cell killing: -5.5%
astro
  Potency: inactive

## CCCCC(O)/C=C(C)/C=C/C=C/C(=O)N1CCCC1=O (stereo not drawn)
NIH3T3
  outcome: inactive
UISO
  Potency: inactive
WaGa
  Potency: inactive
C33A
  Potency: inactive
CAOV3
  Potency: inactive
CASKI
  Potency: inactive
Es-2
  Potency: inactive
HeLa
  Potency: inactive
Hek293T
  Potency: inactive
JEG-3
  Potency: inactive
OV90
  Potency: inactive
PA-1
  Potency: inactive
Tov-21-G
  Potency: inactive
Tov112D
  Potency: inactive

## COc1ccc2c(c1)CCCC2=O
NIH3T3
  outcome: inactive
UISO
  Potency: inactive
WaGa
  Potency: inactive
C33A
  Potency: inactive
CAOV3
  Potency: inactive
CASKI
  Potency: inactive
Es-2
  Potency: inactive
HeLa
  Potency: inactive
Hek293T
  Potency: inactive
JEG-3
  Potency: inactive
OV90
  Potency: inactive
PA-1
  Potency: inactive
Tov-21-G
  Potency: inactive
Tov112D
  Potency: inactive

## CCOC(=O)Cn1cccc1-c1nc(-c2ccc(OC)cc2)c(-c2ccc(OC)cc2)s1
NIH3T3
  outcome: inactive
UISO
  Potency: inactive
WaGa
  Potency: inactive
C33A
  Potency: inactive
CAOV3
  Potency: inactive
CASKI
  Potency: inactive
Es-2
  Potency: inactive
HeLa
  Potency: inactive
Hek293T
  Potency: inactive
JEG-3
  Potency: inactive
OV90
  Potency: inactive
PA-1
  Potency: inactive
SKOV3
  Potency: inactive
Tov-21-G
  Potency: inactive
Tov112D
  Potency: inactive
[1]; [2]
  activity, negative = cell killing: -12.2%
[1]; [3]
  activity, negative = cell killing: -21.7%
[1]; [5]
  activity, negative = cell killing: -5.22%
[1]; tumour line A
  Potency: 6.31 µM (active)
astro
  Potency: inactive

## O=C(CCCl)NCc1ccccc1
NIH3T3
  outcome: inactive
UISO
  Potency: inactive
WaGa
  Potency: inactive
C33A
  Potency: inactive
CAOV3
  Potency: inactive
CASKI
  Potency: inactive
Es-2
  Potency: inactive
HeLa
  Potency: inactive
Hek293T
  Potency: inactive
JEG-3
  Potency: inactive
OV90
  Potency: inactive
PA-1
  Potency: inactive
SKOV3
  Potency: inactive
Tov-21-G
  Potency: inactive
Tov112D
  Potency: inactive

## OCCCc1ccccc1
NIH3T3
  outcome: inactive
UISO
  Potency: inactive
WaGa
  Potency: inactive
C33A
  Potency: inactive
CAOV3
  Potency: inactive
CASKI
  Potency: inactive
Es-2
  Potency: inactive
HeLa
  Potency: inactive
Hek293T
  Potency: inactive
JEG-3
  Potency: inactive
OV90
  Potency: inactive
PA-1
  Potency: inactive
SKOV3
  Potency: inactive
Tov-21-G
  Potency: inactive
Tov112D
  Potency: inactive
[1]; [2]
  activity, negative = cell killing: -21.4%
[1]; [3]
  activity, negative = cell killing: -9.24%
[1]; [4]
  activity, negative = cell killing: -22.3%
[1]; [5]
  activity, negative = cell killing: 2.38%
astro
  Potency: inactive

## CO/N=C(\C(=O)O)c1csc(NC(=O)CCl)n1
NIH3T3
  outcome: inactive
UISO
  Potency: inactive
WaGa
  Potency: inactive
C33A
  Potency: inactive
CAOV3
  Potency: inactive
CASKI
  Potency: inactive
Es-2
  Potency: inactive
HeLa
  Potency: inactive
Hek293T
  Potency: inactive
JEG-3
  Potency: inactive
OV90
  Potency: inactive
PA-1
  Potency: inactive
SKOV3
  Potency: inactive
Tov-21-G
  Potency: inactive
Tov112D
  Potency: inactive

## COc1cc(OC)nc(O[C@H](C(=O)O)C(OC)(c2ccccc2)c2ccccc2)n1
NIH3T3
  outcome: inactive
UISO
  Potency: inactive
WaGa
  Potency: inactive
C33A
  Potency: inactive
CAOV3
  Potency: inactive
CASKI
  Potency: inactive
Es-2
  Potency: inactive
HeLa
  Potency: inactive
Hek293T
  Potency: inactive
JEG-3
  Potency: inactive
OV90
  Potency: inactive
PA-1
  Potency: inactive
SKOV3
  Potency: inactive
Tov-21-G
  Potency: inactive
Tov112D
  Potency: inactive

## O=C(O)c1cn(C2CC2)c2cc(Cl)c(F)cc2c1=O
NIH3T3
  outcome: inactive
UISO
  Potency: inactive
WaGa
  Potency: inactive
C33A
  Potency: inactive
CAOV3
  Potency: inactive
CASKI
  Potency: inactive
Es-2
  Potency: inactive
HeLa
  Potency: inactive
Hek293T
  Potency: inactive
JEG-3
  Potency: inactive
OV90
  Potency: inactive
PA-1
  Potency: inactive
SKOV3
  Potency: inactive
Tov-21-G
  Potency: inactive
Tov112D
  Potency: inactive

## COc1cc2c(cc1OC)C(=O)CC2
NIH3T3
  outcome: inactive
UISO
  Potency: inactive
WaGa
  Potency: inactive
C33A
  Potency: inactive
CAOV3
  Potency: inactive
CASKI
  Potency: inactive
Es-2
  Potency: inactive
HeLa
  Potency: inactive
Hek293T
  Potency: inactive
JEG-3
  Potency: inactive
OV90
  Potency: inactive
PA-1
  Potency: inactive
SKOV3
  Potency: inactive
Tov-21-G
  Potency: inactive
Tov112D
  Potency: inactive

## NS(=O)(=O)c1ccc(N2CCCCS2(=O)=O)cc1
NIH3T3
  outcome: inactive
UISO
  Potency: inactive
WaGa
  Potency: inactive
C33A
  Potency: inactive
CAOV3
  Potency: inactive
CASKI
  Potency: inactive
Es-2
  Potency: inactive
HeLa
  Potency: inactive
Hek293T
  Potency: inactive
JEG-3
  Potency: inactive
OV90
  Potency: inactive
PA-1
  Potency: inactive
SKOV3
  Potency: inactive
Tov-21-G
  Potency: inactive
Tov112D
  Potency: inactive

## COc1ccccc1OCC1CNC(=O)O1 (stereo not drawn)
NIH3T3
  outcome: inactive
UISO
  Potency: inactive
WaGa
  Potency: inactive
C33A
  Potency: inactive
CAOV3
  Potency: inactive
CASKI
  Potency: inactive
Es-2
  Potency: inactive
HeLa
  Potency: inactive
Hek293T
  Potency: inactive
JEG-3
  Potency: inactive
OV90
  Potency: inactive
PA-1
  Potency: inactive
Tov-21-G
  Potency: inactive
Tov112D
  Potency: inactive
[1]; [2]
  activity, negative = cell killing: -0.636%
[1]; [3]
  activity, negative = cell killing: -0.575%
[1]; [4]
  activity, negative = cell killing: -28.8%
[1]; [5]
  activity, negative = cell killing: 4.79%
astro
  Potency: inactive

## CCCCN(CCCC)C(C(N)=O)c1ccc(OC)cc1 (stereo not drawn)
NIH3T3
  outcome: inactive
UISO
  Potency: inactive
WaGa
  Potency: inactive
C33A
  Potency: inactive
CAOV3
  Potency: inactive
CASKI
  Potency: inactive
Es-2
  Potency: inactive
HeLa
  Potency: inactive
Hek293T
  Potency: inactive
JEG-3
  Potency: inactive
OV90
  Potency: inactive
PA-1
  Potency: inactive
Tov-21-G
  Potency: inactive
Tov112D
  Potency: inactive

From PubChem BioAssay (NCATS)
